Assay results taken from PubChem BioAssay (EPA / NIEHS).
Inconclusive results are not listed. The source made the active and inactive calls. The calls were made as follows, unless noted: active = hit-call score of the fitted dose curve at least 0.9, where 1 is the maximum; inconclusive = response in the unintended direction; inactive = score below 0.9.

Tests used:
[1] = target: Nucleoli Translocation, AR (gene 367) (UniProt P10275); assay: UPITT_HCI_U2OS_AR_TIF2_Nucleoli_Antagonist: University of Pittsburgh U2OS Androgen Receptor-Transcriptional Intermediary Factor 2 (AR-TIF2) Antagonism High Content Imaging Assay for Nucleoli Translocation (AID 2283997)
Outline: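 An antagonist-mode imaging screen: engineered U2OS (AR-RFP, TIF2-GFP) exposed to 20 uM compound, 0.2% DMSO. Activity reflects nucleolar red fluorescence change relative to DHT baseline.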

AR (gene 367) = AR (gene 367) (UniProt P10275); assay: ACEA_AR_agonist_80hr: ACEA Biosciences xCELLigence Real-Time Cell Analysis on Androgen Receptor Agonism for Proliferation (AID 2283783);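 also: hits increase impedance growth signal above DMSO baseline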
Outline: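 Real-time cell-growth kinetics were recorded by electrode impedance in 22Rv1 cells exposed to test chemicals up to 100 uM final; the 80 h timepoint served as the readout, fitted upward relative to DMSO controls, in biological duplicate.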

[2] = target: human Matrix Metalloproteinase-9 (MMP9), MMP9 (gene 4318) (UniProt P14780); assay: NVS_ENZ_hMMP9: NovaScreen (NVS) Enzymatic Assay for human Matrix Metalloproteinase-9 (MMP9) (AID 2283190);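 also: cell-free recombinant MMP9 protease activity read by fluorescent substrate signal; active means inhibition seen as loss of fluorescence signal versus DMSO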
Outline: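 Cell-free fluorescence-intensity enzyme activity assay using extracted protein, read 1 h after dosing. Loss of signal versus DMSO baseline indicates inhibition; primary screen in duplicate at 25 uM, actives followed up in concentration series.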

[3] = target: rat Peripheral-type Benzodiazepine Receptor (PBR), Tspo (gene 24230) (UniProt P16257); assay: NVS_MP_rPBR: NovaScreen (NVS) Membrane Protein Assay for rat Peripheral-type Benzodiazepine Receptor (PBR) (AID 2283335)
Outline: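 Single-concentration duplicate screening at 25 uM preceded concentration-series retesting of actives. Binding of a specific radioligand to rat kidney membrane PBR was read by filtration radiodetection after 1 h, with plate-wise positive and negative controls.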

[4] = target: human Dual Specificity Protein Phosphatase 3 (DUSP3), DUSP3 (gene 1845) (UniProt P51452); assay: NVS_ENZ_hDUSP3: NovaScreen (NVS) Enzymatic Assay for human Dual Specificity Protein Phosphatase 3 (DUSP3) (AID 2283152);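 also: phosphatase activity of recombinant human DUSP3 on a fluorogenic substrate without cells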
Outline: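 Cell-free fluorescence-intensity enzyme activity assay with recombinant protein and substrate; loss of signal fitted relative to DMSO baseline. Primary screen in duplicate at 25 uM, actives then run in concentration series; measured 0 h after dosing.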

[5] = target: bovine Estrogen Receptor (ER), ESR1 (gene 407238) (UniProt P49884); assay: NVS_NR_bER: NovaScreen (NVS) Nuclear Receptor Binding Assay for bovine Estrogen Receptor (ER) (AID 2283345);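 also: actives lower the bound radioligand count which means they displace the ER ligand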
Outline: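 Displacement of a radioligand from estrogen receptor in bovine uterine membrane preparations; scintillation signal taken at 18 hours, DMSO as baseline. Single-concentration duplicates (25 uM) preceded concentration-response follow-up of actives.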

[6] = target: D(1A) dopamine receptor (Homo sapiens) (UniProt P21728); assay: NVS_GPCR_hDRD1: NovaScreen (NVS) G Protein-Coupled Receptor Assay for human Dopamine Receptor D1 (DRD1) (AID 2283269)
Outline: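 Cell-free competition with radioligand, filter-trapped and scintillation-counted 1 h post-dose, using HEK293-derived human D1 preparation. Duplicate single-point testing at 25 uM first, then concentration series for actives; DMSO served as baseline, loss-of-signal scored.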

[7] = target: Sodium channel protein type 1 subunit alpha (Rattus norvegicus) (UniProt P04774); assay: NVS_IC_rNaCh_site2: NovaScreen (NVS) Ion Channel Assay for rat Sodium Channel, Site 2 (NaCh) (AID 2283322);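 also: hit means loss of radioligand binding signal relative to DMSO so AC50 marks displacement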
Outline: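 Initial duplicate single-point testing at 25 uM, followed by concentration-response runs for actives. Binding of radioligand to rat forebrain membranes quantified after 1 h via filter-based radiodetection.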

[8] = target: guinea pig Sigma Receptor, Non-selective Binding, SIGMAR1 (gene 100135589) (UniProt Q60492); assay: NVS_OR_gSIGMA_NonSelective: NovaScreen (NVS) Nuclear Receptor Binding Assay for guinea pig Sigma Receptor, Non-selective Binding (AID 2283367)
Outline: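 Test chemicals were screened in duplicate at 25 uM, then in concentration series if active, against radioligand binding to guinea pig brain membranes; filtration and scintillation counting at 1 h measured remaining bound ligand.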

[9] = tested on: guinea pig Dopamine Transporter (DAT), gene 100714898; assay: NVS_TR_gDAT: NovaScreen (NVS) Transporter Assay for guinea pig Dopamine Transporter (DAT) (AID 2283369);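 also: active compounds lower bound radioligand signal relative to DMSO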
Outline: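 Scintillation counts of filter-retained radioligand report binding to guinea pig striatal membranes after 2 h. Activity scored as signal loss relative to DMSO, first at 25 uM in duplicate, then in concentration series to 50 uM.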

[10] = CCTE_Shafer_MEA_dev_bursting_electrodes_number: CCTE's Neural Network Formation Assay for Number of Bursting Electrodes, Shafer Lab (AID 2284043)
Outline: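 Counted: electrodes with burst rate ≥1 per 2 min in each well. Cells: primary rat cortex, 1.5 x 10^5/well, on 16-electrode MEA wells. Exposure: DIV 0–12, compound renewed DIV 5 and 9. Recording days 5, 7, 9, 12; AUC vs DMSO baseline.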

[11] = CCTE_Shafer_MEA_acute_AB: CCTE's Alamar Blue Assay for Cytotoxicity in the Neural Acute Assay, Shafer Lab (AID 2284069);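 also: active compounds lower the viability signal compared with DMSO wells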
Outline: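 Resazurin reduction (CellTiter Blue, 1:6 in fresh medium) read at ex 544/em 590 nm marks viability loss relative to DMSO. Cells: primary rat cortical neuron networks on microelectrode arrays, treated after baseline recording at 13 or 15 days in vitro.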

[12] = CCTE_Shafer_MEA_dev_AB: CCTE's Alamar Blue Assay for Cytotoxicity in the Neural Network Formation Assay, Shafer Lab (AID 2284083);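 also: resazurin reduction fluorescence as viability of cultured neurons; twelve days of exposure from plating with re-dosing on DIV 5 and 9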
Outline: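 Resazurin fluorescence, relative to DMSO, gauges viability after twelve days of exposure that began at plating of rat cortical neurons (1.5 x 10^5 cells/well, 48-well MEA); treatment renewed with full medium exchange on DIV 5 and 9.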

[13] = IUF_NPC1b_proliferation_BrdU_72hr: Leibniz Research Institute for Environmental Medicine (IUF) 72-hour Neural Progenitor Cell Bromodeoxyuridine (BrdU) Proliferation Assay (NPC1b) (AID 2284207; active = hit-call score of the fitted dose curve at least 0.9, where 1 is the maximum; inactive = score below 0.9)
Outline: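 Neural progenitor spheres of human fetal origin are treated for three days; BrdU added for the last 16 h is quantified by luminescence ELISA, with DMSO as baseline and EGF/FGF omission as positive control.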

[14] = IUF_NPC1a_proliferation_area_72hr: Leibniz Research Institute for Environmental Medicine (IUF) 72-hour Neural Progenitor Cell Proliferation Area Assay (NPC1a) (AID 2284208; active = hit-call score of the fitted dose curve at least 0.9, where 1 is the maximum; inactive = score below 0.9)
Outline: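 Spheres of 0.3 mm are plated singly in growth-factor medium and exposed from day 0. After three days at 37C and 5% CO2, sphere area is measured by phase contrast imaging, with activity referenced to DMSO.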

[15] = IUF_NPC1_viability_72hr: Viability Assessment at 72 hours in the Leibniz Research Institute for Environmental Medicine (IUF) Neural Progenitor Cell Proliferation Assay (NPC1) (AID 2284209; active = hit-call score of the fitted dose curve at least 0.9, where 1 is the maximum; inactive = score below 0.9)
Outline: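 Alamar blue fluorescence (RFU) after 72 h exposure, normalized to DMSO baseline. hNPC spheres from GW 16-19 fetal cortex, single sphere per well in growth-factor medium; no compound renewal.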

[16] = CCTE_Mundy_HCI_hNP1_CellTiter: CCTE's Cell Titer-Glo 2 Assay in human neuroprogenitor cells for Viability, Mundy Lab (AID 2284241)
Outline: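 Measures ATP content in human neural progenitors derived from WA09 embryonic cells. Read-out at 26.5 hours after dosing, with DMSO serving as the negative control and baseline.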

[17] = IUF_NPC2c_oligodendrocyte_migration_120hr: Leibniz Research Institute for Environmental Medicine (IUF) 120-hour Neural Progenitor Cell Migration Assay for Oligodendrocyte Migration (NPC2c) (AID 2284297; active = hit-call score of the fitted dose curve at least 0.9, where 1 is the maximum; inactive = score below 0.9)
Outline: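 Read-out is the mean distance of O4-positive oligodendrocytes from the sphere core edge at 120 h, normalized to radial glia migration and fitted in the gain direction against DMSO. Spheres of primary human neural progenitors differentiated on laminin under continuous compound exposure.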

[18] = IUF_NPC2a_radial_glia_migration_120hr: Leibniz Research Institute for Environmental Medicine (IUF) 120-hour Neural Progenitor Cell Migration Assay for Radial Glia Migration (NPC2a) (AID 2284298; active = hit-call score of the fitted dose curve at least 0.9, where 1 is the maximum; inactive = score below 0.9)
Outline: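 Readout: distance in um from sphere core edge to migration-area edge, derived from Hoechst nuclei density with a threshold-defined polynomial boundary. Spheres: hNPC, GW 16-19, 0.3 mm, on PDL/laminin; exposure 5 days; DMSO is baseline.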

[19] = IUF_NPC2a_radial_glia_migration_72hr: Leibniz Research Institute for Environmental Medicine (IUF) 72-hour Neural Progenitor Cell Migration Assay for Radial Glia Migration (NPC2a) (AID 2284299; active = hit-call score of the fitted dose curve at least 0.9, where 1 is the maximum; inactive = score below 0.9)
Outline: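 Readout: mean of four manual brightfield measurements of radial glia migration distance (um) at 72 h. hNPC spheres (0.3 mm) exposed to 7 compound concentrations plus solvent control on PDL/laminin, 37C, 5% CO2; activity fitted relative to DMSO.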

Chain of D(1A) dopamine receptor (Homo sapiens) (P21728 whole entry, looked up): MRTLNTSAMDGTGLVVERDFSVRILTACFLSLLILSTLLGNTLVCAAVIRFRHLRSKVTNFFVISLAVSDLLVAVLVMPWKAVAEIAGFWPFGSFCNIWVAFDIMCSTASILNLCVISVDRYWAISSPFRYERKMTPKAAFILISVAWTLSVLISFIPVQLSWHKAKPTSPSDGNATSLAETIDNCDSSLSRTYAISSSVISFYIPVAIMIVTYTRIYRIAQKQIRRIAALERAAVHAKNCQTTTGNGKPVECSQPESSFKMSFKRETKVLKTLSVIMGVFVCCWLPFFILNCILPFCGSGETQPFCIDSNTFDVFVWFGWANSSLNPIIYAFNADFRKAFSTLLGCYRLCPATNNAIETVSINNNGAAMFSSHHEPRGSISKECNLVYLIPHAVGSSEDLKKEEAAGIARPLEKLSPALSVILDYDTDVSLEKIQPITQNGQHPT
Chain of human Matrix Metalloproteinase-9 (MMP9), MMP9 (gene 4318) (P14780 whole entry, looked up): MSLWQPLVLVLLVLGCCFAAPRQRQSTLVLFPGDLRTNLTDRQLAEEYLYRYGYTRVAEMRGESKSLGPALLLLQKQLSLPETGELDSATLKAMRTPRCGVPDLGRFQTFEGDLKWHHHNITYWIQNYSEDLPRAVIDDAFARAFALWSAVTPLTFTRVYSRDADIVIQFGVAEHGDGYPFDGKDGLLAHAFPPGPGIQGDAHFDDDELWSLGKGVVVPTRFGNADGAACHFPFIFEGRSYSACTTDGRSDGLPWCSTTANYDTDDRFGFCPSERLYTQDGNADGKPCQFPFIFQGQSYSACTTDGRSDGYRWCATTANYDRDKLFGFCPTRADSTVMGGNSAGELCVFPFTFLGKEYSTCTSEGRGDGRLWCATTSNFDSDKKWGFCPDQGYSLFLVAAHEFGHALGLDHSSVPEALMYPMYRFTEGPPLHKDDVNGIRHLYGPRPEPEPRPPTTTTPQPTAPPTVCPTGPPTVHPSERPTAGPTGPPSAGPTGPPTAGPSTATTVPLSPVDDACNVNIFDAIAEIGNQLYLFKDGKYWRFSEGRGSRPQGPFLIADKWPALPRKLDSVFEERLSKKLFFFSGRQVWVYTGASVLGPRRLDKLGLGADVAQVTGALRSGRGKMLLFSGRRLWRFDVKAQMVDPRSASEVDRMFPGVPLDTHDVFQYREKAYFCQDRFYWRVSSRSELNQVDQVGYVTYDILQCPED
Chain of human Dual Specificity Protein Phosphatase 3 (DUSP3), DUSP3 (gene 1845) (P51452 whole entry, looked up): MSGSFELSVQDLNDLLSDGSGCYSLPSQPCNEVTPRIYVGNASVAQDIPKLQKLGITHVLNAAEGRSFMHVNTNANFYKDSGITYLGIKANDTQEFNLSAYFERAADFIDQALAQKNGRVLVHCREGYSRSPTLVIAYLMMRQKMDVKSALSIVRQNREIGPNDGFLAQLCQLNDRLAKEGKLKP
Chain of AR (gene 367) (P10275 whole entry, looked up): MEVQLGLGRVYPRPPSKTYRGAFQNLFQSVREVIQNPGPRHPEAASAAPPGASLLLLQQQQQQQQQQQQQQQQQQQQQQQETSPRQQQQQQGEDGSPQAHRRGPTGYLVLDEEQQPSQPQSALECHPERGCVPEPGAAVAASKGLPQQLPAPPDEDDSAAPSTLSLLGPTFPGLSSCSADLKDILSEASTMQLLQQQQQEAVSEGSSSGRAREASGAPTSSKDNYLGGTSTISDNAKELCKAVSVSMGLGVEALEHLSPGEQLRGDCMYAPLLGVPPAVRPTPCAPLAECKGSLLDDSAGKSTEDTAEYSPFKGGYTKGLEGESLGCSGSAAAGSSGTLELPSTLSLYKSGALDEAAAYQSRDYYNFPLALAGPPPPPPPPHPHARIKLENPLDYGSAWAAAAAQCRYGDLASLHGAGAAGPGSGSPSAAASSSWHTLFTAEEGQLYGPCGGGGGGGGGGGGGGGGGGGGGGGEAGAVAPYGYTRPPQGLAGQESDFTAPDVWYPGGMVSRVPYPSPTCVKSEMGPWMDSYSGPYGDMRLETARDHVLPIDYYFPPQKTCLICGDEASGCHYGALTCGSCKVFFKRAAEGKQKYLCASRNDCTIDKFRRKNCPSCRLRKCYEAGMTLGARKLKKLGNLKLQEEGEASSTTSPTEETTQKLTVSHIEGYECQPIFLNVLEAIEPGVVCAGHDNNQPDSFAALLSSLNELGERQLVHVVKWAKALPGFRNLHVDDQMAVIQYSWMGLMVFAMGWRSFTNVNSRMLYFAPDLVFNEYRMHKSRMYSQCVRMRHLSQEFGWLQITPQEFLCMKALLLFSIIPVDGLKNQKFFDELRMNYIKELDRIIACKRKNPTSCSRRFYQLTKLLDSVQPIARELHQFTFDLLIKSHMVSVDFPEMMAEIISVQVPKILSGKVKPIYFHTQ
Chain of Nucleoli Translocation, AR (gene 367) (P10275 whole entry, looked up): as above
Chain of rat Peripheral-type Benzodiazepine Receptor (PBR), Tspo (gene 24230) (P16257 whole entry, looked up): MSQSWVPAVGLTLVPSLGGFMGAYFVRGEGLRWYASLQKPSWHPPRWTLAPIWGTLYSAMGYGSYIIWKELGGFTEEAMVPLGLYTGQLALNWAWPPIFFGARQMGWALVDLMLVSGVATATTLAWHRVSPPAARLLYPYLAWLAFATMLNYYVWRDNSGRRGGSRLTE
Chain of bovine Estrogen Receptor (ER), ESR1 (gene 407238) (P49884 whole entry, looked up): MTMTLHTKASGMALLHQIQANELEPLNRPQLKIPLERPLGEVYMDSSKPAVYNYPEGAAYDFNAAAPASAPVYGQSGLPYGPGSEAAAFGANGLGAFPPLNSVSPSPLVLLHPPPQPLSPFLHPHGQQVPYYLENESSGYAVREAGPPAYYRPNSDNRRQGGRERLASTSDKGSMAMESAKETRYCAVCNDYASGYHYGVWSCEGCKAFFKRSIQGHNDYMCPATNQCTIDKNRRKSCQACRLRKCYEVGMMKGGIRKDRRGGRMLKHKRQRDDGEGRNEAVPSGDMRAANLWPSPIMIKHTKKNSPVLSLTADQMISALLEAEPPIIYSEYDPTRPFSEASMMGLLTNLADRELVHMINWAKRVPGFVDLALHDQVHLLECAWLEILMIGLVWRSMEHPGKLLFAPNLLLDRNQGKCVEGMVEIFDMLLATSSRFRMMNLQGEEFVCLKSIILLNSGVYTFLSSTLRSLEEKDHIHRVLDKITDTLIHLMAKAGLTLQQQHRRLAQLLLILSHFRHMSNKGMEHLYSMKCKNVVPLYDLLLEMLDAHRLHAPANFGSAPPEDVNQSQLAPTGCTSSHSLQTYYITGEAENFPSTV
Chain of guinea pig Sigma Receptor, Non-selective Binding, SIGMAR1 (gene 100135589) (Q60492 whole entry, looked up): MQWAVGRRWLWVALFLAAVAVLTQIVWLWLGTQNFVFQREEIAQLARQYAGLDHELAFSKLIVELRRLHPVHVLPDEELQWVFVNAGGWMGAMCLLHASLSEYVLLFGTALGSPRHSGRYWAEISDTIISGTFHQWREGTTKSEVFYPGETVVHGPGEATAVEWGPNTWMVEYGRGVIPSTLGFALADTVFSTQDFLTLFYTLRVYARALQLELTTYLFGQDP

SMILES: O=C(c1ccccc1)c1ccccc1O
- outcome [1]: inactive

SMILES: CO[Si](CCCNCCN)(OC)OC
- outcome (AR (gene 367)): inactive

SMILES: CN(C)c1ccc(C(c2ccccc2)c2ccc(N(C)C)cc2)cc1
- outcome [2]: inactive
- AC50 [3]: 25 µM (active)

SMILES: CCC(C)(CCC(C)C)C(=O)O (stereo not given)
- AC50 [2]: 2.32 µM (active)

SMILES: Cc1cc(C)c(S(=O)(=O)O)cc1N=Nc1cc(S(=O)(=O)O)c2ccccc2c1O
- outcome (AR (gene 367)): inactive
- outcome [1]: inactive

SMILES: CC1(C)S[C@@H]2[C@H](NC(=O)[C@H](N)c3ccccc3)C(=O)N2[C@H]1C(=O)O
- AC50 [4]: 8.24 µM (active)

SMILES: COC(OC)C(C)c1ccccc1 (stereo not given)
- outcome [5]: inactive

SMILES: CN(C)CCC(c1ccc(Cl)cc1)c1ccccn1 (stereo not given)
- AC50 [6]: 12.1 µM (active)
- AC50 [7]: 3.21 µM (active)
- AC50 [8]: 3.14 µM (active)
- AC50 [9]: 3.05 µM (active)
- outcome [10]: inactive
- outcome [11]: inactive
- outcome [12]: inactive
- outcome [13]: inactive
- outcome [14]: inactive
- outcome [15]: inactive
- outcome [16]: inactive
- outcome [17]: inactive
- outcome [18]: inactive
- outcome [19]: inactive

SMILES: NC(N)=Nc1nc(CSCCC(N)=NS(N)(=O)=O)cs1
- outcome [10]: inactive
- outcome [11]: inactive
- outcome [12]: inactive
- outcome [13]: inactive
- outcome [14]: inactive
- outcome [15]: inactive
- outcome [16]: inactive
- outcome [17]: inactive
- outcome [18]: inactive
- outcome [19]: inactive

SMILES: O=C(C(=O)c1ccccc1)c1ccccc1
- outcome [7]: inactive
- AC50 [3]: 1.86 µM (active)
- AC50 [9]: 3.77 µM (active)

SMILES: Cc1cc2nc3c(=O)[nH]c(=O)nc-3n(C[C@H](O)[C@H](O)[C@H](O)CO)c2cc1C
- outcome [5]: inactive

SMILES: CCCCCCCCCCCCCCCCCC[N+](C)(C)C
- AC50 [4]: 7.9 µM (active)
- AC50 [6]: 2.53 µM (active)
- AC50 [8]: 2.61 µM (active)
